This is an account of results in PubChem BioAssay (NCATS).

The test system of assay [1] is NIH3T3. Put plainly: qHTS assay to identify novel small-molecules to repurpose for Merkel cell carcinoma treatment (AID 1296009; active means well fitted curve in the direction sought with a large enough effect; an effect the other way counts as inactive or inconclusive; further: nearly all actives have a fitted effect of over 60% in size). The following applies: MCC and control cell lines, CellTiter-Glo viability, 72 h; at 44.8 µM (top of the series) unless noted. In short, it runs like this:
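After compound transfer in DMSO, plates were kept 72 hr at 37 degree celsius. Luminescent ATP signal from CellTiter-Glo served as viability measure, normalized against DMSO and no-cell controls.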

Assay [2] addresses Glucocorticoid receptor (Homo sapiens) (UniProt P04150). In words: qHTS assay for small molecule antagonists of glucocorticoid receptor signaling (AID 588533; active means well fitted inhibition curve with a large enough effect in the signal ratio, with a control signal flat, not every such curve was filed as active; the % refers to the signal ratio;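 further: cells stimulated with 2 nM dexamethasone as agonist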; further: potency means the concentration at half of the fitted maximal effect; on activity change, negative = inhibition: on the % scale 0 is the no-effect control and ±100 the full control effect). The method in brief: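 Antagonist-mode qHTS: compound titrations added to GRE-bla HeLa cells, then dexamethasone 2 nM final; 18 h, 37 C. CCF4 FRET fluorescence normalized to dexamethasone and DMSO; IC50 from Hill fit.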
Background: qHTS replaces the single test concentration by a dilution series.

The target of assay [3] is Peroxisome proliferator-activated receptor delta (Homo sapiens) (UniProt Q03181). In words: qHTS assay for small molecule agonists of peroxisome proliferator-activated receptor delta signaling (AID 588534). Further: potency means the concentration at half of the fitted maximal effect.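 On activation: 0% = DMSO basal wells and 100% = positive control agonist at 10 µM.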 In short, it runs like this:
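Reporter cells were plated and held 5 hrs at 37 C before compounds were added. After 18 hrs at 37 C, CCF4 dye was loaded for 2 hrs at RT and fluorescence measured.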

Assay [4] addresses Vitamin D3 receptor (Homo sapiens) (UniProt P11473). Put plainly: qHTS assay for small molecule agonists of vitamin D receptor signaling (AID 588543). Further: potency means the concentration at half of the fitted maximal effect.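 On activation: 0% = DMSO basal and 100% = reference agonist control.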 The method in brief:
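Reporter cells (HEK293T, VDR-UAS-bla) were seeded in medium with 2% charcoal-stripped serum and incubated 5 h, then compounds in concentration series were added for 16 h at 37 °C. Stimulation was scaled between DMSO basal and 50 nM 1α,25-dihydroxyvitamin D3.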

The target of assay [5] is Thyroid hormone receptor beta (Homo sapiens) (UniProt P10828). In words: qHTS assay for small molecule agonists of thyroid hormone receptor beta signaling (AID 588545). Further: potency means the concentration at half of the fitted maximal effect. In short, it runs like this:
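Agonist-mode beta-lactamase reporter assay, HEK 293 cells, 2% charcoal/dextran FBS; cells plated 4 hrs, compound 18 hrs at 37 C, CCF4 2 hrs RT. Normalized to 10 nM T3 (100%) and DMSO (0%); Hill fit gives EC50, efficacy.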

A short description of assay [6]: qHTS assay for small molecule activators of the p53 signaling pathway (AID 651743; active means well fitted activation curve with a large enough effect in the signal ratio, not every such curve was filed as active; the % refers to the signal ratio; further: potency means the concentration at half of the fitted maximal effect; on activation: % of control where 0% means no effect). The note with it: HCT-116 p53RE-bla, beta-lactamase FRET ratio, 16 h; activation: stronger effect = higher value. The method in brief:
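Screen for p53 pathway agonists uses stably transfected p53RE-bla HCT-116 cells, 4,000 per well, treated 16 h at 37 C with compounds in DMSO.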

Assay [7] can be described thus: qHTS assay for small molecule activators of the nuclear factor-kappa B (NF-kB) signaling pathway (AID 651749; active means well fitted activation curve with a large enough effect in the signal ratio; the % refers to the signal ratio; further: potency means the concentration at half of the fitted maximal effect; on activation: % of control where 0% means no effect). The following applies: NF-kB-bla ME-180 cells, beta-lactamase FRET ratio, 16 h; activation: stronger effect = higher value. The method in brief: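 Stably transfected ME-180 line; NF-kB response element upstream of beta-lactamase. Treatment: compound or DMSO, 16 hr. Detection: fluorescent FRET substrate.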

Assay [8] addresses Peroxisome proliferator-activated receptor alpha (Homo sapiens) (UniProt Q07869). Put plainly: qHTS assay for small molecule agonists of the peroxisome proliferator-activated receptor alpha (PPARalpha) signaling pathway (AID 651778; active means well fitted curve in the direction sought with a large enough effect; an effect the other way counts as inactive or inconclusive; further: % of control where 0% means no effect). The following applies: PathHunter PPARalpha complementation, chemiluminescence, 6 h; stronger effect = higher value. The method in brief: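 Chemiluminescence from complemented enzyme reported PPARalpha activation in cells after 6 hr of compound treatment at 37 C. The detection reagent was incubated for 60 min at room temperature, and compounds were scored as agonists.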

A short description of assay [9]: qHTS assay for small molecule agonists of the antioxidant response element (ARE) signaling pathway measured by Nrf2-dependant transcriptional activity - cell viability counter screen (AID 720653; active means well fitted curve in the direction sought with a large enough effect in the repeat runs; an effect the other way counts as inactive or inconclusive; further: on the % scale 0 is the no-effect control and ±100 the full control effect). The following applies: ARE-bla HepG2 viability, CellTiter-Glo ATP luminescence, 16 h; max response: stronger effect = lower value. In short, it runs like this: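 Cytotoxicity counter screen: intracellular ATP quantified by CellTiter-Glo luminescence in the same ARE-bla HepG2 plates, after 16 h compound exposure and a 2 h beta-lactamase substrate step.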

Assay [10] in a line: qHTS assay for cell viability of the p53RE-bla HCT-116 cell line (AID 743292; active means well fitted curve in the direction sought with a large enough effect; an effect the other way counts as inactive or inconclusive; further: on the % scale 0 is the no-effect control and ±100 the full control effect; nearly all actives have a fitted effect of over 55% in size). In short, it runs like this: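 HCT-116 p53RE-bla cells seeded 4,000/well; 5 h at 37 C; compound (DMSO) added; 16 h at 37 C; CellTiter-Glo added, 30 min RT; luminescence read.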
Assay [11] deals with Nuclear receptor subfamily 1 group I member 2 (Rattus norvegicus) (UniProt Q9R1A7). Put plainly: qHTS assay for small molecule activators of the rat pregnane X receptor (rPXR) signaling pathway (AID 651751; call rule not given here; further: 0% is about no effect). The following applies: rPXR reporter cells, luciferase (One-Glo), 24 h.
Chain of Nuclear receptor subfamily 1 group I member 2 (Rattus norvegicus) (Q9R1A7 whole entry, looked up): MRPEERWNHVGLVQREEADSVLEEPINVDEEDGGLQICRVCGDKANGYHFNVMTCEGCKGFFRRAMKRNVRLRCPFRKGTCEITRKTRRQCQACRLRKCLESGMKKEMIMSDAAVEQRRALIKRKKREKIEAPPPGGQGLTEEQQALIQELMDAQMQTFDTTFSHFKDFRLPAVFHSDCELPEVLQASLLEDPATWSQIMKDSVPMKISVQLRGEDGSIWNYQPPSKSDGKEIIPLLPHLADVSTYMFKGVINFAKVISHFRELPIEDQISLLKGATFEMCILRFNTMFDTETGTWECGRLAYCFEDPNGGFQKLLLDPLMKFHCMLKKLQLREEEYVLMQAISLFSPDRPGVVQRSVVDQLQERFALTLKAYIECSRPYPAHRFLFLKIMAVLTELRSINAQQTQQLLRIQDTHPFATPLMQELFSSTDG
A short description of assay [12]: qHTS assay for small molecule activators of the human pregnane X receptor (PXR) signaling pathway (AID 720659; call rule not given here; further: 0% is about no effect).
Assay [13] in a line: Primary qHTS to identify inhibitors of SARS-CoV-2 cell entry (AID 1645846). Further: nearly all actives have a fitted effect of over 45% in size. The note with it: activity change, negative = inhibition: at 57.1 µM (top of the series) unless noted. The method in brief:
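Inhibition of spike-mediated entry was scored in human ACE2-transfected Expi293F cells. Particles were MLV-pseudotyped with Wuhan-Hu-1 S carrying a 19-aa C-terminal deletion; signal was luciferase after two days, scaled between spike PP and fusion-protein-free PP.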

Assay [14] can be described thus: Primary qHTS for inhibitors of MERS-S pseudo-typed particle cell entry (AID 1479149). Further: nearly all actives have a fitted effect of over 60% in size.
Assay [15] addresses Cytochrome P450 3A4 (Homo sapiens) (UniProt P08684). In words: qHTS Assay for Inhibitors and Substrates of Cytochrome P450 3A4 (AID 884; active means well fitted curve in the direction sought with a large enough effect; an effect the other way counts as inactive or inconclusive; further: on the % scale 0 is the no-effect control and ±100 the full control effect; nearly all actives have a fitted effect of over 50% in size). In short, it runs like this: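 20 nM human CYP3A4 with 25 uM Luciferin-PPXE (at KM) in 200 mM KPO4, preincubated 10 min with compound; NADPH regeneration started a 60 min RT reaction. Luciferin detected by luminescence, normalized to 57 uM ketoconazole as full inhibition.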

Assay [16] in a line: qHTS Assay for Lipid Storage Modulators (AID 1519). On activity change, negative = inhibition: on the % scale 0 is the no-effect control and ±100 the full control effect. The following applies: Drosophila S3 cells, BODIPY lipid droplet/cell ratio, laser cytometry, cells loaded with oleic acid; for activity change, negative = inhibition: at 57.5 µM (top of the series). The method in brief: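 Cells seeded at 5,000 per well were treated with compounds over a concentration series and loaded with oleic acid (400 uM, as added). Lipid droplet fluorescence (488 nm excitation, 500-530 nm channel) was read by laser-scanning cytometry and normalized to 20 uM Triacsin C.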

A short description of assay [17]: qHTS for Inhibitors of the Functional Ribonucleoprotein Complex (vRNP) of Lassa (LASV) Arenavirus: LASV Primary Screen - GLuc reporter signal (AID 1347082; calls by dose curve; tested in HEK293 reporter line; further: nearly all actives have a fitted effect of over 60% in size; further: potency means the concentration at half of the fitted maximal effect; on activity change, negative = inhibition: on the % scale 0 is the no-effect control and ±100 the full control effect).
A short description of assay [18]: qHTS for Inhibitors of the Functional Ribonucleoprotein Complex (vRNP) of Lassa (LASV) Arenavirus: Viability assay - alamar blue signal for LASV Primary Screen (AID 1347083; calls by dose curve; tested in HEK293 reporter line; further: on the % scale 0 is the no-effect control and ±100 the full control effect; nearly all actives have a fitted effect of over 80% in size).
Assay [19] is described as follows: qHTS for Inhibitors of the Functional Ribonucleoprotein Complex (vRNP) of Lymphocytic Choriomeningitis Arenaviruses (LCMV): Viability assay - alamar blue signal for LCMV Primary Screen (AID 1347085; calls by dose curve; tested in HEK293 reporter line; further: on the % scale 0 is the no-effect control and ±100 the full control effect; nearly all actives have a fitted effect of over 80% in size).
Assay [20] has as its target Nucleoprotein (Lymphocytic choriomeningitis virus (strain Armstrong)) (UniProt P09992). Put plainly: qHTS for Inhibitors of the Functional Ribonucleoprotein Complex (vRNP) of Lymphocytic Choriomeningitis Arenaviruses (LCMV): LCMV Primary Screen - GLuc reporter signal (AID 1347086). Further: on the % scale 0 is the no-effect control and ±100 the full control effect; nearly all actives have a fitted effect of over 70% in size.
Where [21] appears, read: measured here: cell count channel max response.
[22] abbreviates: measured here: lipid channel max response.

Several values for one entry are separate records, joined by “and”; a condition that tells them apart may be missing. Identical values can stand only once. Inconclusive results are not listed. Activity calls are given as the source filed them. Unless noted, the call rests on the fitted dose curve.

Chain of Glucocorticoid receptor (Homo sapiens) (P04150 whole entry, looked up): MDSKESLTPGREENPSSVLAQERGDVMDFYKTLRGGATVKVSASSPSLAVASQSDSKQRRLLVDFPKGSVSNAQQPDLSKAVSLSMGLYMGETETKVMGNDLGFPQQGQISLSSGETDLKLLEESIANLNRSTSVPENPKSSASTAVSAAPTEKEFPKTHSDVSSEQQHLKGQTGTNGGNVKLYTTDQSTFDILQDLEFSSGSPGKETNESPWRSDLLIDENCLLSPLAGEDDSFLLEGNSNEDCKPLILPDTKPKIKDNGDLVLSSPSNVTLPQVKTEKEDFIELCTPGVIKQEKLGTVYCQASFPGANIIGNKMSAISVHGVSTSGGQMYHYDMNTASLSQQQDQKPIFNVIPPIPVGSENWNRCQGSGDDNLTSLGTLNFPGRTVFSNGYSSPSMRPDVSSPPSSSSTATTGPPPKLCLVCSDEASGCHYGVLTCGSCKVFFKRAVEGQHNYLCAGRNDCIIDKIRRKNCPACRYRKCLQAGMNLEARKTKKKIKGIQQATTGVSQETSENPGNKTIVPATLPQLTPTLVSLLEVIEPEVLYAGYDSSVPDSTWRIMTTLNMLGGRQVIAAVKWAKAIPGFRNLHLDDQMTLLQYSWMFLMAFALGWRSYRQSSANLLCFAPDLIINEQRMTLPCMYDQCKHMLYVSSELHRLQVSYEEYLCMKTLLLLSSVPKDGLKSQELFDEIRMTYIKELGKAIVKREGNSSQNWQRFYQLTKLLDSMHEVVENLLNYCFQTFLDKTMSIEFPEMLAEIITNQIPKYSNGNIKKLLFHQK
Chain of Vitamin D3 receptor (Homo sapiens) (P11473 whole entry, looked up): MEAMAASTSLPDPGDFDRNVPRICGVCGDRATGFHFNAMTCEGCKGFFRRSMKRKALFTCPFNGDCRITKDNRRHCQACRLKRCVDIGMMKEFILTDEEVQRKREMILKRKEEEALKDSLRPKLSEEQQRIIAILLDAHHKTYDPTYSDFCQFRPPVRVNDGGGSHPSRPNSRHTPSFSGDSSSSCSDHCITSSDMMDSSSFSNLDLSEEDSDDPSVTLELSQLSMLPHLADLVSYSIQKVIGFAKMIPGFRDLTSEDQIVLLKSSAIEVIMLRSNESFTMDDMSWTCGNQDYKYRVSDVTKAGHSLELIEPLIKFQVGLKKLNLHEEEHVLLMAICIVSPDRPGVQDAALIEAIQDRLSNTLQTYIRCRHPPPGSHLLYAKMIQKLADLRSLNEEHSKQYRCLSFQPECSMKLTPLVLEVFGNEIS
Chain of Nucleoprotein (Lymphocytic choriomeningitis virus (strain Armstrong)) (P09992 whole entry, looked up): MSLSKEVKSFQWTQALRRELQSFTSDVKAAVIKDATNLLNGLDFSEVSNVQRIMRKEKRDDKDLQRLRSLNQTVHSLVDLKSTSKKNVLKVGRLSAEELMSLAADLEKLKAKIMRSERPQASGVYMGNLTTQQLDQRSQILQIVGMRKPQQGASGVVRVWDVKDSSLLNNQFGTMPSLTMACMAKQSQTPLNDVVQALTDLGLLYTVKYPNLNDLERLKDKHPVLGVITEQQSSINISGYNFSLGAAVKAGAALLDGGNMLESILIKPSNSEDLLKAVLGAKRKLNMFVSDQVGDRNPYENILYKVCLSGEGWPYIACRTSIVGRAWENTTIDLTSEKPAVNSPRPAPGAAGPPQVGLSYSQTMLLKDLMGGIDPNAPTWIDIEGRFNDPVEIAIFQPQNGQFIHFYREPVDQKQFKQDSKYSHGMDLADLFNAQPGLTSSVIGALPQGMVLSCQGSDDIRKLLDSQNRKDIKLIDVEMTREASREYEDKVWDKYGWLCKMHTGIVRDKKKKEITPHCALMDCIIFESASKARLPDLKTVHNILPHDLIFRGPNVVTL
Chain of Thyroid hormone receptor beta (Homo sapiens) (P10828 whole entry, looked up): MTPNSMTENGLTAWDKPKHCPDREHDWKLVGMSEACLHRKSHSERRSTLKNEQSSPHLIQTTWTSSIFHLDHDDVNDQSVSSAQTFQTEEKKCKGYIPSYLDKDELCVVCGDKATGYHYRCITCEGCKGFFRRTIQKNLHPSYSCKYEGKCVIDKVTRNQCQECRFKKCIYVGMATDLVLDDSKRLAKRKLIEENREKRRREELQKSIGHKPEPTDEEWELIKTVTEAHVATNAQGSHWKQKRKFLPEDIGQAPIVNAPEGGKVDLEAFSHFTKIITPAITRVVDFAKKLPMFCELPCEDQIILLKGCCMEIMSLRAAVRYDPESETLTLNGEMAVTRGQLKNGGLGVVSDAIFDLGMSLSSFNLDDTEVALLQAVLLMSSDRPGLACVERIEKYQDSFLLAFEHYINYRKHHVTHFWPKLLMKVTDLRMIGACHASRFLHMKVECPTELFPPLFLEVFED
Chain of Peroxisome proliferator-activated receptor alpha (Homo sapiens) (Q07869 whole entry, looked up): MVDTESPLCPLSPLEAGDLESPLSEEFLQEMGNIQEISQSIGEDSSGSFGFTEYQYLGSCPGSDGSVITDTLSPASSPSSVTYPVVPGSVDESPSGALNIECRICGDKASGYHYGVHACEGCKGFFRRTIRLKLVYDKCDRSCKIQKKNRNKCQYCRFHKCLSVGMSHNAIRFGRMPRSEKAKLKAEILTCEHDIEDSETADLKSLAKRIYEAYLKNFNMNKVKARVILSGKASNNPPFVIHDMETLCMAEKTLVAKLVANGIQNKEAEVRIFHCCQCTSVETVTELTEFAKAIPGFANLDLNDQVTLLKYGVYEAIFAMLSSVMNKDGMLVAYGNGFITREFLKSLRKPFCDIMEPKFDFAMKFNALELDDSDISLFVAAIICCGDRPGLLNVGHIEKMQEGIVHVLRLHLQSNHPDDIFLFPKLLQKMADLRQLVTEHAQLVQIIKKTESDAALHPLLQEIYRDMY
Chain of Cytochrome P450 3A4 (Homo sapiens) (P08684 whole entry, looked up): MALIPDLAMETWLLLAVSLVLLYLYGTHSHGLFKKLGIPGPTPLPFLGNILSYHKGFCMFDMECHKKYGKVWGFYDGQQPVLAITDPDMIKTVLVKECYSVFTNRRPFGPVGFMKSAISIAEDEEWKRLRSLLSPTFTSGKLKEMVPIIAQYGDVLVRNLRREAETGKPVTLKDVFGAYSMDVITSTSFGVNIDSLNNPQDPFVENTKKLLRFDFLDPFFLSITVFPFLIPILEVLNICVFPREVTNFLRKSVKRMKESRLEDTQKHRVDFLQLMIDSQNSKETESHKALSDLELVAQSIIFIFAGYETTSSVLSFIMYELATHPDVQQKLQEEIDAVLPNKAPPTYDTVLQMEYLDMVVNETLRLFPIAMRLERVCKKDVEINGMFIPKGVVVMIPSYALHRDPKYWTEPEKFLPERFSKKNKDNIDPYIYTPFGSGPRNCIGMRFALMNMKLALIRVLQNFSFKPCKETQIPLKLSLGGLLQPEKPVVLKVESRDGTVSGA
Chain of Peroxisome proliferator-activated receptor delta (Homo sapiens) (Q03181 whole entry, looked up): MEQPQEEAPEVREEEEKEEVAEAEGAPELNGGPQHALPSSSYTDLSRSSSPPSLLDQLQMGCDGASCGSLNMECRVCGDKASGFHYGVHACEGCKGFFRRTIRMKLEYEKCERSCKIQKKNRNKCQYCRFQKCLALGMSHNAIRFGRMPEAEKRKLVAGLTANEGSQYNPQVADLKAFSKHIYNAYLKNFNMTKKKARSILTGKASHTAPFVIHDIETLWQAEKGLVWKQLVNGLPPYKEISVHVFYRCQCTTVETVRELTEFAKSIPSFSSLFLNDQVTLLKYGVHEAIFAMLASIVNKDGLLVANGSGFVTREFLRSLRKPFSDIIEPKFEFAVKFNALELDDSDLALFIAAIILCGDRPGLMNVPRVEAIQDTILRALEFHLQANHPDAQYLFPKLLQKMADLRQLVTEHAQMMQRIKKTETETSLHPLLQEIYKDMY

In the case of `C/C=C(\C)C(=O)O[C@@H]1[C@@H](C)[C@]2(O)C3C=C(C)C(=O)[C@@]3(O)CC(CO)=C[C@H]2C2C(C)(C)[C@@]21OC(=O)C(C)CC` (stereo not given in full), the outcome in assay [1] is “inactive [at 17.4 µM]”.

Take `C[C@@H]1Cc2c(Cl)cc(C(=O)N[C@@H](Cc3ccccc3)C(=O)O)c(O)c2C(=O)O1`: the Potency was 0.891 µM (active) in assay [2]; 39.8 µM (active) in assay [3]; 44.7 µM (active) in assay [4]; 44.7 µM (active) in [5]; 0.891 µM (active) in assay [6]; 44.7 µM (active) in assay [7]. In addition, the figures for the max response in assay [8], in [9] and in [11] were -0.744% (inactive), 9.38% (inactive) and -12% (inactive), respectively. Besides, the compound was classed as inactive in [10] and in [12].

`C[C@]12CC[C@H](OC3OC(CO)C(O)C(O)C3OC3OC(CO)C(O)C(O)C3O)C[C@@H]1CC[C@@H]1C2CC[C@]2(C)[C@@H](C3=CC(=O)OC3)CC[C@]12O` (stereo not given in full): the outcome in assay [1] is “inactive [at 17.4 µM]”.

For the compound `C/C(=C\c1csc(C)n1)[C@@H]1C[C@@H]2O[C@@H]2CCC[C@H](C)[C@H](O)[C@@H](C)C(=O)C(C)(C)[C@@H](O)CC(=O)O1`, in assay [13], the activity change, negative = inhibition was -70%.

Consider `Cc1ccc(-n2nccn2)c(C(=O)N2CCN(c3nc4cc(Cl)ccc4o3)CCC2C)c1` (stereo not given), for which, in assay [1], the compound was classed as inactive.

Consider `C[C@]12CC[C@H](O[C@@H]3O[C@H](CO)[C@@H](O)[C@H](O)[C@H]3O)CC1CC[C@@H]1C2CC[C@]2(C)[C@@H](C3=CC(=O)OC3)CC[C@]12O` (stereo not given in full), for which the outcome in [1] is “inactive [at 17.4 µM]”.

In the case of `CC(=O)[C@@]1(O)CC[C@H]2[C@@H]3CCC4=CC(=O)CC[C@]4(C)C3(F)[C@@H](O)C[C@@]21C` (stereo not given in full), the Potency entry in assay [14] is “inactive”. Besides, the activity change, negative = inhibition in assay [13] was -3.62%.

`C[N+](C)(C)CC(=O)[O-]`: the Potency entry in [15], in [17], in assay [18], in [19] and in assay [20] was “inactive” each time. Also, in assay [16], the activity change, negative = inhibition is 3.78% (inactive). Besides, the max response in [16] (setting [21]) was 0.576%; in assay [16] (setting [22]), 6.22%.

In the case of `Clc1ccc([C@@H]2C[C@H]3CC[C@@H]2N3)cn1`, the activity change, negative = inhibition in assay [16] is -3.65% (inactive). Also, the max response in [16] (setting [21]) is 0.171%; in [16] (setting [22]), -1.79%. The Potency entry in assay [17], in [18], in [19] and in [20] was “inactive” each time.

For `COC(=O)[C@H]1[C@@H](OC(=O)c2ccccc2)C[C@@H]2CC[C@H]1N2C`, the Potency result in assay [17], in assay [18], in [19], in [20] and in assay [14] was “inactive” throughout. For the same compound, the activity change, negative = inhibition in assay [13] was -14.7% [at 114 µM].

`CC(C)=CCN1CC[C@]2(C)c3cc(O)ccc3C[C@H]1[C@H]2C`: the Potency result in assay [14] is “inactive”. For the same compound, in assay [13], the activity change, negative = inhibition was -30.2% [at 114 µM].

As to `O=Cc1ccccc1`, the Potency result in assay [15], in [3] and in assay [4] was “inactive” in each case. In addition, the activation in [6] is -1.08% (inactive). For the same compound, the max response in [8] was -3.46% (inactive); in assay [9], -5.51% (inactive); in [11] it was 2.23% (inactive). Moreover, the compound was called inactive in [10] and in [12].

For the compound `CC(=O)O[C@H]1C[C@H](O[C@H]2[C@@H](O)C[C@H](O[C@H]3[C@@H](O)C[C@H](OC4CC[C@@]5(C)C(CC[C@@H]6[C@@H]5CC[C@]5(C)[C@@H](C7=CC(=O)OC7)[C@@H](O)C[C@]65O)C4)O[C@@H]3C)O[C@@H]2C)O[C@H](C)[C@H]1O[C@@H]1O[C@H](CO)[C@@H](O)[C@H](O)[C@H]1O` (stereo not given in full), the Potency in [17] was 0.794 µM (active).

Take `COC(=O)c1ccccc1C(=O)OC`: the Potency entry in [15], in assay [2], in assay [4] and in assay [5] was “inactive” each time. For the same compound, the activation in assay [6] was -1.52% (inactive) and -1.95% (inactive); in [7], -0.143% (inactive) and 1.34% (inactive). Also, the max response in [8] was 0.0123% (inactive) and 4.21% (inactive); in assay [9] it was 8.24% (inactive) and 6.8% (inactive); in assay [11] it was 5.6% (inactive) and 2.87% (inactive). In addition, the call in [10] and in [12] was inactive.

With `CCOc1cc(C=O)ccc1O`, the Potency entry in assay [15], in assay [2], in [3], in [4] and in assay [5] was “inactive” each time. Also, the activation was -1.8% (inactive) in [6]; -0.0137% (inactive) and -0.605% (inactive) in assay [7]. Moreover, the max response in assay [8] is -3.28% (inactive) and -2.59% (inactive); in assay [9] it was -16.9% (inactive) and 0.643% (inactive); in assay [11], -3.58% (inactive) and -0.453% (inactive). The call in assay [10] and in assay [12] was inactive.

For `CC(C)C[C@H]1C(=O)N2CCC[C@H]2[C@]2(O)O[C@](NC(=O)[C@@H]3C[C@@H]4c5cccc6[nH]cc(c56)C[C@H]4N(C)C3)(C(C)C)C(=O)N12`, in assay [14], the Potency result is “inactive”.

With `Cc1nnc2n1-c1sc(Br)cc1C(c1ccccc1Cl)=NC2`, the Potency result in [14] was “inactive”.

Take `CC(C)(O)[C@H]1CC[C@@](C)([C@H]2[C@@H](O)C[C@@]3(C)[C@@H]4C[C@H](O[C@@H]5O[C@H](CO)[C@@H](O)[C@H](O)[C@@H]5O)[C@H]5C(C)(C)[C@@H](O[C@@H]6OC[C@@H](O)[C@H](O)[C@@H]6O)CC[C@@]56C[C@@]46CC[C@]23C)O1`: the Potency entry in [17], in assay [18], in assay [19] and in assay [20] was “inactive” each time.
